This is an account of results in PubChem BioAssay (Tox21).

Records with an inconclusive call do not appear. Some structures have more than one record in an assay (separate samples or runs), and their calls can disagree. Calls of active or inactive are those of the source. Unless noted, the call rests on the fitted dose curve; in most records, active means well fitted curve in the direction sought with a large enough effect in the repeat runs; inconclusive means weak or mixed curves; inactive means no such curve, though single readings can be large; an effect the other way counts as inactive or inconclusive.

Test [1] is described as follows: qHTS assay to test for compound auto fluorescence at 535 nm (green) in HEK293 cells (AID 720680). On the technique in general: qHTS replaces the single test concentration by a dilution series.
Test [2] can be described thus: qHTS assay to test for compound auto fluorescence at 460 nm (blue) in HEK293 cell free culture (AID 720681). Put shortly: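 Test compounds were pinned into cell-free culture medium (DMEM with 10% FBS) and fluorescence was read directly at Ex/Em 405/460 nm. Signals were expressed as fluorescence equivalents of triamterene, with DMSO vehicle as control.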
Test [3] is described as follows: qHTS assay to test for compound auto fluorescence at 535 nm (green) in HEK293 cell free culture (AID 720682). The method, boiled down:
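Measurement is a direct plate read of green fluorescence (485 nm in, 535 nm out) after compound addition to serum-supplemented DMEM lacking cells, with fluorescein used to express intensities.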

Test [4] is described as follows: qHTS assay to test for compound auto fluorescence at 590 nm (red) in HEK293 cell free culture (AID 720683). The method, boiled down: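 Tox21 10K library compounds were pinned into cell-free DMEM with 10% FBS and fluorescence was read at excitation 540 nm. Activity is expressed as Rose Bengal sodium equivalency.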
Test [5] in a line: qHTS assay to test for compound auto fluorescence at 590 nm (red) in HepG2 cell free culture (AID 720684). The method, boiled down:
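Ex 540 / Em 590 nm read of compound in cell-free MEM (10% FBS). Rose Bengal sodium reference.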

Test [6] in a line: qHTS assay to test for compound auto fluorescence at 460 nm (blue) in HepG2 cell free culture (AID 720685). The method, boiled down:
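Cell-free plates of MEM plus 10% FBS received 23 nL compound or DMSO vehicle; blue-channel (405/460 nm) intensity scored against triamterene as reference fluorophore.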

Test [7] is described as follows: qHTS assay to test for compound auto fluorescence at 535 nm (green) in HepG2 cell free culture (AID 720686).
A short description of test [8]: qHTS assay to test for compound auto fluorescence at 460 nm (blue) in HepG2 cells (AID 720687). Put shortly: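 Cells (2,000/well in MEM with 10% FBS) attached overnight at 37 C, then were exposed to compound or DMSO for 1 hr at 37 C, 5% CO2. Fluorescence read at Ex/Em 405/460 nm, expressed as triamterene-equivalent signal.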
Test [9] deals with Glucocorticoid receptor (Homo sapiens) (UniProt P04150). Nature of the test: qHTS assay to identify small molecule agonists of the glucocorticoid receptor (GR) signaling pathway (AID 720691; active means well fitted activation curve with a large enough effect in the signal ratio in the repeat runs, not every such curve was filed as active; the % refers to the signal ratio). Put shortly:
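Compounds in DMSO, alongside positive controls, were added to GR-bla HeLa reporter cells and incubated 18 h at 37 C; GRE-driven beta-lactamase was detected by fluorescence after 2 h with FRET substrate at room temperature.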

The target is the same in test [10]. Nature of the test: qHTS assay to identify small molecule antagonists of the glucocorticoid receptor (GR) signaling pathway (AID 720692; active means well fitted inhibition curve with a large enough effect in the signal ratio in the repeat runs, not every such curve was filed as active; the % refers to the signal ratio). Put shortly: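 In a 1536-well cell format, compounds were added 4 h after seeding GR-bla HeLa cells, together with dexamethasone at 5 nM final; reporter activity was measured by FRET-substrate fluorescence following 18 h at 37 C.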

Test [11] can be described thus: qHTS assay to identify small molecule antagonists of the glucocorticoid receptor (GR) signaling pathway - cell viability counter screen (AID 720693). Further: nearly all actives have a fitted effect of over 55% in size.
The nature of test [12]: qHTS assay for identifying genotoxic compounds that show differential cytotoxicity against isogenic chicken DT40 cell lines with known DNA damage response pathways - wild type cell line (AID 743012). Further: nearly all actives have a fitted effect of over 60% in size. The method, boiled down: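 Viability of DNA repair-proficient chicken DT40 cells was assessed by CellTiter-Glo luminescence following 40 h compound exposure at 37 C/5% CO2.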

A short description of test [13]: qHTS assay for identifying genotoxic compounds that show differential cytotoxicity against isogenic chicken DT40 cell lines with known DNA damage response pathways - Rev3 mutant cell line (AID 743014). Further: nearly all actives have a fitted effect of over 55% in size.
Test [14] in a line: qHTS assay for identifying genotoxic compounds that show differential cytotoxicity against isogenic chicken DT40 cell lines with known DNA damage response pathways - Rad54/Ku70 mutant cell line (AID 743015). Further: nearly all actives have a fitted effect of over 60% in size. Further: potency means the concentration at half of the fitted maximal effect.
The nature of test [15]: qHTS assay to identify small molecule antagonists of the androgen receptor (AR) signaling pathway - cell viability counter screen (AID 743033; further: nearly all actives have a fitted effect of over 45% in size).
The nature of test [16]: qHTS assay to identify small molecule antagonists of the androgen receptor (AR) signaling pathway using the MDA cell line - cell viability counter screen (AID 743041; further: nearly all actives have a fitted effect of over 45% in size). Put shortly: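 In this qHTS counter assay, fluorescence intensity after CellTiter-Fluor addition indicated viability of MDA-kb2 AR-luc cells given compounds and R1881 for 16 h at 37C.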
Test [17] deals with Androgen receptor (Homo sapiens) (UniProt P10275). Nature of the test: qHTS assay to identify small molecule antagonists of the androgen receptor (AR) signaling pathway (AID 743035; active means well fitted inhibition curve with a large enough effect in the signal ratio in the repeat runs, not every such curve was filed as active; the % refers to the signal ratio). Put shortly:
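Reporter HEK293 cells were exposed to compounds and R1881 overnight (16 h, 37C); beta-lactamase activity was then quantified by FRET fluorescence.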

Test [18] has the same target. Nature of the test: qHTS assay to identify small molecule agonists of the androgen receptor (AR) signaling pathway (AID 743036; active means well fitted activation curve with a large enough effect in the signal ratio in the repeat runs, with a control signal flat, not every such curve was filed as active; the % refers to the signal ratio). Put shortly:
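Beta-lactamase under UAS control, stably integrated in HEK293 GripTite cells, reports receptor activation. After 16 h compound treatment, cells received FRET substrate for 2 h at room temperature before fluorescence reading.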

Test [19] has the same target. Nature of the test: qHTS assay to identify small molecule agonists of the androgen receptor (AR) signaling pathway using the MDA cell line (AID 743040; further: nearly all actives have a fitted effect of over 20% in size). Put shortly: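 Cell-based luciferase reporter: MDA-kb2, MMTV promoter (AR + GR response elements). 16 h compound exposure at 37C; ONE-Glo, 30 min RT, luminescence.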
Test [20] shares this target. Kind of test: qHTS assay to identify small molecule antagonists of the androgen receptor (AR) signaling pathway using the MDA cell line (AID 743042; further: nearly all actives have a fitted effect of over 55% in size). Put shortly:
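MDA-kb2 cells (human breast carcinoma, stably carrying an MMTV-luciferase reporter responsive to AR and GR) were plated at 3,000 cells/well and preincubated 5 hr at 37C, then given compound plus R1881 agonist for 16 h. ONE-Glo luminescence was read.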
On the % scale 0 is the no-effect control and ±100 the full control effect.

Sequence of Androgen receptor (Homo sapiens) (P10275 whole entry, looked up): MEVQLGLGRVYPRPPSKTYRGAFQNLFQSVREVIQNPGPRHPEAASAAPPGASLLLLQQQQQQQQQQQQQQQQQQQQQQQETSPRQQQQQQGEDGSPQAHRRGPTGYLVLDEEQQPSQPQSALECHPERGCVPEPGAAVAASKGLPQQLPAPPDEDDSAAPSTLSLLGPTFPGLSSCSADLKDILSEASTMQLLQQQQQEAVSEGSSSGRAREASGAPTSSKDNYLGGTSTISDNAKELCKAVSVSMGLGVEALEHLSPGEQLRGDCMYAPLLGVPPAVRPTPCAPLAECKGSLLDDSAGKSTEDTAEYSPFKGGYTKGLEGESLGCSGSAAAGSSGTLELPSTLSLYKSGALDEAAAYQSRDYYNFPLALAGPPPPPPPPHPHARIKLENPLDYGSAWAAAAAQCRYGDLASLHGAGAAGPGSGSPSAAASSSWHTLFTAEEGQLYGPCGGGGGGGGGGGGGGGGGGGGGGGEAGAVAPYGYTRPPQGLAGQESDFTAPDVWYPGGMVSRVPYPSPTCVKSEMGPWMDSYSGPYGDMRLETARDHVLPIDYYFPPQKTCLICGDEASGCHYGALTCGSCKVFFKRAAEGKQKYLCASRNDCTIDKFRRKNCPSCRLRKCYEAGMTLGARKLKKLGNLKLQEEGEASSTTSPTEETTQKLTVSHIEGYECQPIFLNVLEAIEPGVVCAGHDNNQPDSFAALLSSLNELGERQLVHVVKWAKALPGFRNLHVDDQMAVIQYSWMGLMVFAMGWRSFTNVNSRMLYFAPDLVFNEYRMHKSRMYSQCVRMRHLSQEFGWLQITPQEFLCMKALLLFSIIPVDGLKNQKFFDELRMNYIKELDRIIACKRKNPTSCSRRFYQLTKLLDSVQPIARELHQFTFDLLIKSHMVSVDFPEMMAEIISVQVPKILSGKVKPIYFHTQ
Sequence of Glucocorticoid receptor (Homo sapiens) (P04150 whole entry, looked up): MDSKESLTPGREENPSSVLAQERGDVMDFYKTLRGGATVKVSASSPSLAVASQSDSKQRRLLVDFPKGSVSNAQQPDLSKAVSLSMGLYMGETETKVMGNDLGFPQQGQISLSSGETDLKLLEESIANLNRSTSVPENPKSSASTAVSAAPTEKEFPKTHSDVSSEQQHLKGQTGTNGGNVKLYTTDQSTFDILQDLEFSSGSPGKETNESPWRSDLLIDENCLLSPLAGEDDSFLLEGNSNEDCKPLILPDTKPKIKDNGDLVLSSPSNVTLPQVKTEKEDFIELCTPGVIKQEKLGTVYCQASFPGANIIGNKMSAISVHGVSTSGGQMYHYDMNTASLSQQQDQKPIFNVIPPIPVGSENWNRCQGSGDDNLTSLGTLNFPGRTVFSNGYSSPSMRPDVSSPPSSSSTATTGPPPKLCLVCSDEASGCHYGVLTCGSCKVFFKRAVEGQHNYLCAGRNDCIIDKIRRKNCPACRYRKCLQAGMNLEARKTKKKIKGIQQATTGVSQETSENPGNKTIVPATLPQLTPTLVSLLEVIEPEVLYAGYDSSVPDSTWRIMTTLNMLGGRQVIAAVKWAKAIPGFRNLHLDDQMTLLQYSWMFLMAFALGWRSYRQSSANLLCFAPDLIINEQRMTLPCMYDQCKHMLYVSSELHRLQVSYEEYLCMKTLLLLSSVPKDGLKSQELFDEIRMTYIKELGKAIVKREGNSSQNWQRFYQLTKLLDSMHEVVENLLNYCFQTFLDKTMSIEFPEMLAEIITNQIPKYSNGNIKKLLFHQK

On to `O=S(=O)(O)CCN1CCN(CCO)CC1`, for which the compound was classed as inactive in [1], in [2], in [3], in [4], in test [5] and in test [6]. Moreover, the result in [7], in test [8], in test [10] and in [11] was inactive. Also, the Potency entry in test [9], in test [12], in test [13], in test [14], in test [15] and in test [16] was “inactive” in each case.
Regarding `CCOc1cc(NC(C)=O)ccc1C(=O)OC`, the compound was classed as inactive in [1], in test [2], in [3], in test [4], in [5] and in test [6]. The result in [7], in [8], in test [10] and in test [11] was inactive. Moreover, the Potency entry in test [9], in test [12], in test [13], in [14], in test [15] and in test [16] was “inactive” in each case.
On to `CCCCCCCC/C=C\CCCCCCCC(=O)OCCCC`, for which, in test [1], the fluorescence, % of fluorescein was 0.0126% [at 18.6 µM] (inactive). Also, the fluorescence, % of fluorescent control in [2] was -0.0858% [at 18.6 µM] (inactive); in test [4] it was 0.213% [at 18.6 µM] (inactive); in test [6] it was -0.0292% [at 18.6 µM] (inactive); in test [8], -0.0041% [at 18.6 µM] (inactive). In addition, in test [3], the activity change was -0.0648% [at 18.6 µM] (inactive). Besides, in test [5], the fluorescence, % of Rose Bengal was 0.134% [at 18.6 µM] (inactive). In test [7], the fluorescence, % of fluorescein control is -0.0278% [at 18.6 µM] (inactive). Also, the Potency result in test [9], in test [12], in [13], in [14], in [15] and in [16] was “inactive” throughout. Also, the result in test [10] and in [11] was inactive.
Regarding `O=C(OCc1ccccc1)C(=O)OCc1ccccc1`, the call in [1], in test [2], in [3], in test [4], in test [5] and in test [6] was inactive. Also, the compound was classed as inactive in test [7], in [8], in [10], in test [11], in test [18] and in test [19]. The Potency result in test [9], in test [12], in test [13], in test [15], in test [17] and in [16] was “inactive” in each case. Besides, the Potency entry in test [20] is “inactive”.
For `O=P(O)(O)OP(=O)(O)O`, the compound was called inactive in [1], in test [2], in [3], in test [4], in test [5] and in test [6]. Besides, the compound was classed as inactive in test [7], in test [8], in test [10] and in [11]. For the same compound, the Potency entry in test [9], in [12], in test [13], in test [15] and in [16] was “inactive” in each case. Moreover, the Potency in test [14] is 11.9 µM (active) and inactive.
Turning to `COc1ccc2c(c1OC)C(=O)O[C@@H]2[C@H]1c2c(cc3c(c2OC)OCO3)CCN1C`, the call in test [1], in test [2], in [3], in [4], in [5] and in test [6] was inactive. Moreover, the compound was called inactive in test [7], in test [8], in test [10] and in test [11]. For the same compound, the Potency result in test [9], in [12], in test [14] and in test [15] was “inactive” in each case.
`C=C(C)C1CCC(C)(O)CC1` (stereo unspecified): the compound was called inactive in test [1], in [2], in [3], in [4], in test [5] and in [6]. Further, the outcome in test [7], in test [8], in test [10], in test [18] and in test [19] was inactive. The Potency result in test [9], in test [12], in test [13], in [14], in test [15] and in test [17] was “inactive” each time. The Potency result in [16] and in [20] was “inactive” each time.
